Measured values taken from PubChem BioAssay AID1347076 (National Center for Advancing Translational Sciences (NCATS), 2019).
Out of some 400,000 compounds screened, about 13,000 (3.2%) were called active. Entries that show only a call come without a potency. Roughly 18% stayed inconclusive and do not appear here. Calls come from the whole dose curve; as a rule, active = well fitted cell-killing curve with a large enough effect; inconclusive = small, poorly fitted or top-dose-only effect, or effect the other way; inactive = flat fitted curve, though single readings scatter. For the sample, actives were picked, then their nearest neighbours and some compounds at random.

Assay: qHTS assay for MDR1-selective chemotherapeutics: Primary screen using the drug-selected MDR subline cells KB-V1; note: nearly all actives have a fitted effect of over 60% in size
Details: KB-V1 MDR cells viability, CellTiter-Glo, 72 h; series mostly up to 46.1 µM
Summary of the method: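 Drug-selected KB-V1 cells, grown in DMEM lacking phenol red with 10% FBS, receive compound titrations; after three days at 37 degrees C, surviving cell ATP is quantified by CellTiter-Glo luminescence and responses normalized and curve-fitted.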
Potency is the fitted concentration of half-maximal effect.

Structure (SMILES) | Potency
O=C(COC(=O)c1ccccc1OCCOc1ccccc1)Nc1cccc(Br)c1 | inactive
CC1=C(C(=O)Nc2ccccc2Cl)C(c2cccs2)n2ncnc2N1 (stereo not drawn) | inactive
O=C(NCC1COc2ccccc2O1)C1(c2ccccc2)CCCC1 (stereo not drawn) | inactive
C[C@H]1CN([C@@H](C)CO)C(=O)c2cc(-c3ccccc3F)cnc2O[C@H]1CN(C)C(=O)C1CCOCC1 | inactive
CCCS(=O)(=O)NC(=O)C1(C)CCN(C(=O)c2sccc2C)C1 (stereo not drawn) | inactive
COc1ccccc1N1CCN(C(=O)c2c(-c3c(Cl)cccc3Cl)noc2C)CC1 | inactive
CC(C)(C)S(=O)N1Cc2cc(C(=O)NCCCN3CCOCC3)nc(-c3cccc(-c4cc5ccccc5o4)c3)c2[C@H]1CCO (stereo partly drawn) | inactive
COc1ccc2c(c1)CCCO[C@]21O[C@H](CCO)C[C@H](O)[C@H]1O | inactive
O=C(NCc1ccccc1Cl)c1csc([C@@H]2O[C@H](CO)[C@@H](O)[C@H]2O)n1 | inactive
O=C(Nc1ncccc1O)c1ccc(S(=O)(=O)N2CCCC2)cc1 | inactive
CCN(CC)C(=O)C1=C(C)N(Cc2ccccc2)C(=O)C(CC(=O)NC(c2ccccc2)c2ccccc2)C1 (stereo not drawn) | inactive
CO[C@@H]1CN(C)C(=O)c2cc(NC(=O)Nc3cc(F)ccc3F)ccc2OC[C@H](C)N(C(=O)c2ccccn2)C[C@@H]1C | inactive
COc1ccc(CCN(C(=O)COc2ccccc2)c2nc(-c3ccccc3)cs2)cc1OC | 5.8 µM (active)
Cc1ccc(C)c(NC(=S)NNC(=O)c2csc(C)c2)c1 | 18.4 µM (active)
CCCCN1C(=O)C(CC(=O)NCc2cccs2)CC(C(=O)N2CCOCC2)=C1C (stereo not drawn) | inactive
CC1CC(C)CN(c2oc(-c3ccc(OCc4ccc(Cl)cc4)cc3)nc2C#N)C1 (stereo not drawn) | inactive
Clc1ccccc1CSc1nnc(-c2ccco2)c(-c2ccco2)n1 | 20.6 µM (active)
CCCCCc1c(-c2cccc(Br)c2)ncn1CCc1ccccc1OC | 11.6 µM (active)
C/C(=N\NC(=O)COc1c(C)cccc1C)c1cccs1 | inactive
CCOc1ccc(C(=O)NCC(=O)N2CCN(c3ccc(C(F)(F)F)cn3)CC2)cc1 | inactive
COC(=O)CCCCC1=CCC2C(=O)C=C(O)C2C1 (stereo not drawn) | inactive
Cc1ccc2nc(COc3cccc(NC(=O)c4cccc(Cl)c4)c3)cc(=O)n2c1 | inactive
CC(=O)Nc1cccc(Nc2ccc(C#N)cc2)c1 | inactive

Structure (SMILES) | Potency
OC[C@@H]1CN(Cc2ccc(Cl)cc2)C[C@H](n2cnc3c(NCc4ccncc4)ncnc32)O1 | inactive
CCc1ccc(-c2nn3c(C)nnc3s2)cc1NC(=O)c1ccc(-c2cccc(Cl)c2)o1 | inactive
O=C(NC(C(=O)NCCN1CCOCC1)C12CC3CC(CC(C3)C1)C2)C1CCCCC1 (stereo not drawn) | 14.6 µM (active)
O=C(CSc1nc(C2CC2)nc2ccccc12)Nc1cccc(O)c1 | inactive
CCCN(CC1COc2ccccc2O1)C(=S)Nc1ccc(C)cc1 (stereo not drawn) | inactive
CN(C1CCS(=O)(=O)C1)S(=O)(=O)c1ccc2ccccc2c1 (stereo not drawn) | inactive
C[C@H](CO)N1C[C@H](C)[C@@H](CN(C)C(=O)c2cccc(F)c2)Oc2cc(-c3cncnc3)ccc2S1(=O)=O | inactive
CCOC(=O)c1c(C)oc2nc(C)nc(Nc3ccc(CC)cc3)c12 | inactive
O=S1(=O)CC(N2CCC(Cc3ccccc3)CC2)CN1Cc1ccccc1 (stereo not drawn) | inactive
O=C1NC(c2ccncc2)Nc2sc3c(c21)CCCC3 (stereo not drawn) | 20.6 µM (active)
Cc1cc(C(=O)NNC(=S)NC(C)c2ccccc2)cs1 (stereo not drawn) | 14.6 µM (active)
Nc1cc(N2CCCCCC2)c2nonc2c1[N+](=O)[O-] | 8.2 µM (active)
CCc1nc2nc(C)cc(Nc3ccc(F)c(Cl)c3)n2n1 | inactive
c1ccc(CNCc2ccc(CNCc3ccccc3)cc2)cc1 | inactive
CCN1C(=O)c2ccccc2S(=O)c2ccc(C(=O)NCc3ccc(F)cc3)cc21 (stereo not drawn) | inactive
Cc1ccc(-c2noc(CSc3nnc(-c4ccncc4)n3-c3ccc(F)cc3)n2)cc1 | 8.2 µM (active)
CC(C)Oc1cc(F)ccc1-c1cc(C(=O)Nc2ccc(F)cc2)[nH]n1 | inactive
COc1ccc(NC(=O)c2sc(=O)n(Cc3ccc(S(=O)(=O)N(C)C)cc3)c2C)cc1 | 9.2 µM (active)
Cc1ccc(C(=O)NC2CCN(C(=O)N3CCOCC3)CC2)cc1 | inactive
Cc1ccc(Cc2c(-c3ccc(C)cc3)nc3c4ccccc4ccn23)cc1 | inactive
Cc1ccc(C(NC(=O)C2CCN(CCOc3ccc(Cl)cc3Cl)CC2)c2ccccn2)cc1 (stereo not drawn) | inactive
Cc1ccc(-c2noc(CCC(=O)Nc3ccccc3N3CCN(C)CC3)n2)cc1 | 20.6 µM (active)
CC(C)Oc1ccc(CCc2nnc(SCC(=O)O)n2-c2ccccc2)cc1 | inactive

Structure (SMILES) | Potency
CCOc1ccc(Nc2nc3c(S(=O)(=O)c4cccc(Cl)c4)nnn3c3ccsc23)cc1 | inactive
CCCCCCCNc1ccc(/C=C/c2ccnc3ccccc23)cc1 | inactive
CCOc1cccc(-c2nn3c(-c4ccccn4)nnc3s2)c1 | 5.17 µM (active)
CC(=O)Nc1cc(-c2cccc(CO)c2)cn2c(-c3cccc(C(F)(F)F)c3)cnc12 | inactive
CN(C)c1ccnc2sc3c(=O)n(Cc4ccccc4)cnc3c12 | 8.2 µM (active)
CCn1c(CNc2ccc(OC)cc2)nnc1SCC(=O)c1ccc(OC)cc1 | inactive
CCN(CC)c1ccc(NC(=O)CN2CCN(CC(=O)Nc3ccc(Cl)cc3)CC2)cc1 | inactive
CC1=C(C(=O)N(C(C)C)C(C)C)CC(CC(=O)NCC2CCCCC2)C(=O)N1Cc1ccccc1 (stereo not drawn) | inactive
O=C(CSc1nccn1Cc1ccc(Cl)cc1)NCc1ccccc1 | inactive
CSc1ccc(S(=O)(=O)NC2CCCCC2)cc1 | inactive
COc1ccccc1N1CCN(C(=O)c2cc(=O)c3cc(C)cc(C)c3o2)CC1 | 0.206 µM (active)
C=CCC[C@H](CCCCC)OC(=O)/C=C/[C@H](O)[C@@H](O)C[C@@H](O)CC=C | inactive
COC(=O)c1cc(NC(=O)CCS(=O)(=O)c2cc(Br)cc3c2N(C(=O)C2CC2)CC3)cc(C(=O)OC)c1 | inactive
CC(=NCc1ccco1)c1c(C(F)(F)F)[nH]n(-c2nc3ccccc3s2)c1=O | 9.2 µM (active)
CNC(=O)c1ccsc1NC(=O)c1ccc(S(=O)(=O)N2CCc3ccccc32)cc1 | inactive
Cc1ccc(NC(=S)NC(=O)/C=C/c2ccc(Cl)cc2)cc1 | inactive
Brc1ccc2ncnc(NCc3cccnc3)c2c1 | inactive
CC(Nc1nc(C(F)(F)F)nc2ccccc12)c1cccs1 (stereo not drawn) | inactive
CCCCCCOc1ccc(OC(=O)c2cccnc2)cc1 | inactive
COC(=O)C1(C(=O)OC)C/C=C\CN(S(=O)(=O)c2ccccc2[N+](=O)[O-])CCC1 | inactive
COC(=O)c1scc(-c2ccc(C)cc2)c1S(=O)(=O)Nc1cc(Cl)c(OC)cc1OC | inactive
COC(=O)C(C)Oc1ccc2c(c1)O/C(=C\c1cccc(Br)c1)C2=O (stereo not drawn) | inactive
